Experimental data published in the supplement of paper PMC11417369.
± gives the standard deviation of the averaged measurements. Whole data set: some 25,000 sequences, median “ln(normalized median fluorescence intensity)” near 8.9, cut for the highest 2% near 10. Only a selection was taken, and the highest values are over-represented in it overall.

Each sequence was assayed on PfAP2-LT AP2 domain (GST-tagged) (assay: gcPBM binding intensity (ln(normalized median fluorescence intensity)); higher = stronger DNA binding).
Summary of the method: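 GST-fused DNA-binding domains of P. falciparum, expressed in E. coli, were applied at about 25 μg on average for 1 h to an Agilent 4 × 180k array of primer-extended double-stranded 36-bp intergenic genomic probes and negative controls. Binding intensity is the highest Masliner-normalised natural-log median intensity across replicate spots of either probe orientation, measured with Alexa488 anti-GST antibody and a 488 nm scan.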

Sequence | gcPBM binding intensity (ln)
AAAAAAAACAGACACACACACATAAATATAAATAAA [CACACA_site6214] | 9.74 ± 0.31
AGTTTGTCAATCAACACACACCTATTTATTATAGAT [CACACA_site7777] | 9.1 ± 0.37
ATACACACATATATGTGTACATATACATATATATAT [XGTACX_site6744] | 9.88 ± 0.32
AACAAATTAATTCTAGTGCAGGACGTATTTGTGTAC [GTGCAC_site9907] | 8.88 ± 0.36
TTTATACATACATTCGTGCACATACGTATAACATAT | 9.07 ± 0.37
TCTCCTTGTTCCTTTTTTTTAAAAAAAAACATTAAA [CACACA_negctrl_site679] | 8.47 ± 0.52
ATTTATATATTGCCCACACACATGTGATTATTTATA [CACACA_site1714] | 9.28 ± 0.46
AAAAAAAAAAGACACACACACATATTTATTTATATA [CACACA_site6484] | 9.67 ± 0.4
AGCAGACACCAACACACACACATATATATATATATA [CACACA_site337] | 10.4 ± 0.13
TCTTGTATACGGCATGCATGTTAGCACATACGGACA [TGCATGCA_site146] | 8.9 ± 0.32
CTGAGGAAGCTAATTACACACATGCATATTTTTTTT [CACACA_site2177] | 9.08 ± 0.28
GGAACAAATAATATCACACATATATATATATATATA [CACACA_site5670] | 10.2 ± 0.41
TGTGTCAAGTTTAATAAACGCATATAATATATATGA [CACACA_negctrl_site607] | 8.59 ± 0.41
AGAACCATATATAAATGTACATGTTAATATGAATAA [XGTACX_site130] | 8.93 ± 0.42
AAAAAAAAAAAAAACACACACACACCCATACCCATA [CACACA_site5577] | 10.215 ± 0.0071
AAAAAAAACGAACACACACACAAATATGTAAAAATA [CACACA_site6673] | 9.87 ± 0.28
TTTGCTTCGATATATTCACACATTTTTTTTCTTATT [CACACA_site4499] | 8.91 ± 0.46
ATATATATATATATATATATATATATATTTATATAT [GTGCAC_negctrl_site180] | 9.39 ± 0.042
ATTAAACATACATATACACACACACCCACCCACCCA [CACACA_site8057] | 10.22 ± 0.071
TATATATATAAACACACACACATATATATATATATA [CACACA_site4584] | 9.94 ± 0.14
ATGCAATTATATAGTAGTACAAATTTATAAATATAC [XGTACX_site4869] | 8.94 ± 0.37
GTAAAAAAATAGCACACACACAAAAACACGCACAAA [CACACA_site6723] | 10.1 ± 0.23
AAAAAAAAAAAAAACACACACACAAATACAAATACA [CACACA_site414] | 9.9 ± 0.36

Sequence | gcPBM binding intensity (ln)
TATAAGCAAAAACACACACACATATATATATATATA [CACACA_site3804] | 10.2 ± 0.23
TATATATATATATAATGTACAAACTCCTTTATATAT [XGTACX_site4545] | 9.05 ± 0.2
AAATTATAATTAGGAACACACATATATATATATATA [CACACA_site3098] | 9.78 ± 0.29
ACAAGAATACACCACGCACACACACTAGAGAAAAAA [CACACA_site9276] | 10.1 ± 0.54
AACACAATAAAAATTAAAAATGTTAAGTAAATATAA [GTGCAC_negctrl_site60] | 8.68 ± 0.52
TACACAAGCAGACACACACACATATATATATATATA [CACACA_site1270] | 10.42 ± 0.071
TATAGATACATATACACACACACACCCACATATATA [CACACA_site3436] | 9.94 ± 0.11
TGGGAAGGGTGGGAAACTTTATCAAAAACTTATTAC [GTGCAC_negctrl_site16] | 8.98 ± 0.24
AAAATAAGCGTGAAACGTACATATTACATTATTATA [XGTACX_site8914] | 8.78 ± 0.56
CATATAAATAAACACACACACACATATATATATATA [CACACA_site5309] | 10.06 ± 0.064
ATAATATATATATAAACACACAAAAAAAATTATATA [CACACA_site1534] | 8.96 ± 0.42
AGTATACATATATATACACACACACCGATATATATA [CACACA_site8357] | 9.74 ± 0.23
AAAAAAAAAAAACACACACACACATACAAAATATAT [CACACA_site1448] | 10.04 ± 0.071
ACATCAAGCAGACACACACACACACGCACACGCACA [CACACA_site6309] | 10.4 ± 0.17
CGTATTTATATAATTACACACCATATTATAATTATT [CACACA_site3760] | 8.84 ± 0.44
AAATAAAGCACACCGACACACACATATATATATATA [CACACA_site8256] | 10.03 ± 0.057
GAACAAACAAAGAAAGAACACACATACACAATATAC [CACACA_site8918] | 9.6 ± 0.38
TTATATTCTTTTCTCTTTCTACTTTTTTTTTTTTTT [XGTACX_negctrl_site317] | 8.45 ± 0.69
GTTTTATAAAAAGGCGCACACATATACATAAATATA [CACACA_site1864] | 9.37 ± 0.47
GATAATTATGGACACACACACACACCCACAACTAAA [CACACA_site8824] | 10.2 ± 0.35
GTAAATTATATAACAAATAAAAATGTACATATATAT [CACACA_negctrl_site408] | 8.88 ± 0.46
ATTTTTTATGGACAAAAGACCTCTGATGTAAATATA [CACACA_negctrl_site1081] | 8.38 ± 0.4
ATATATATACCAAGTAGTACATTCTACAACTAATGT [XGTACX_site8653] | 8.79 ± 0.4

Sequence | gcPBM binding intensity (ln)
AAAATAAGAAAACAAATGCACACCATTTATATAGAT [CACACA_site1055] | 9.03 ± 0.39
GTGCTAAAAGTATATGCACACACATATATATGCACA [CACACA_site8472] | 9.42 ± 0.31
AAAGAAAGAAAGAATACACACACACCGATATATATA [CACACA_site9246] | 9.77 ± 0.31
AGAATAAAAAGGAACACACACACACGCATATAAATA [CACACA_site7659] | 10.1 ± 0.39
TATAGATGTGGTTTATGTACATACTATAAAAAATCA [XGTACX_site1400] | 8.7 ± 0.49
ATTTGGCAGAAACACACACACACACCCACCCACATA [CACACA_site589] | 10.2 ± 0.35
AGAGAGAGAAATACAAGTACATGTGAAACCAATCTA [XGTACX_site2767] | 9.04 ± 0.46
TATATATATATATATTGTACACATACATGTAGTTTT [XGTACX_site4848] | 9.48 ± 0.49
TTATATATATATATATGTACACATATATAACATGAT [XGTACX_site6643] | 9.19 ± 0.28
AACAAACACAGACACACACACACACTAATATGATTA [CACACA_site8770] | 10.2 ± 0.45
AGTATACACAGACACACACACACATATATATATATA [CACACA_site8510] | 10.3 ± 0.42
AAACTTGTAAGAAACACACACACACCCATATATATA [CACACA_site797] | 9.96 ± 0.15
AAGAGAAATGGGCACACACACACATATTATAGATAT [CACACA_site6828] | 9.8 ± 0.21
AACCATTGGGAAAGGGTGCACATATATATATATATA | 10.09 ± 0.099
AAAAATATTTTGGTTTGTACATATATTTTTACAATA [XGTACX_site8691] | 8.61 ± 0.34
TATTAATACAGACACACACACACACCCAATAAAATA [CACACA_site243] | 10.29 ± 0.05
AAAAAAAAAAAAAACACACACACAAAATAAACAAAC [CACACA_site2720] | 9.66 ± 0.44
TACAGATACGGACACACACACACACCCAGACAAAAA [CACACA_site4432] | 10.2 ± 0.46
ATAATTATATTTAGTGGTACTACTTTTGATAATTAG [XGTACX_site6562] | 8.63 ± 0.42
AAAAAAAAAAAAAAAACACACAAACAAATGAATAAA [CACACA_site5769] | 8.89 ± 0.5
TCAAAGCACAGATACACACACATATATATATATATA [CACACA_site287] | 10.18 ± 0.014
AAGTAAAAAAATAGCACACACACAAAAACACAGACA [CACACA_site4839] | 10.1
TGATAAGAAAAAGACTTTTCCTTCTTACTTTCTATG [CACACA_negctrl_site782] | 8.55 ± 0.59

Sequence | gcPBM binding intensity (ln)
CATACACCCATACATACACACATACATACACCCATA [CACACA_site5124] | 9.56 ± 0.31
ATAATTAACAAATACACACACACACCCAGACAAAAA [CACACA_site4445] | 10.2
CACATACAGACATACACACATACACATATACGCATA [CACACA_site1745] | 9.61 ± 0.36
TAGTGTGCCAAATTAGCACACACATATATACATGAA [CACACA_site8910] | 9.6 ± 0.36
TAATATAATCTGAGTGCACACAAATAAATAAACATA [CACACA_site8032] | 9.16 ± 0.44
AGATTATAAAATTCTACACACATATATACCTATATA [CACACA_site5848] | 9.04 ± 0.42
AAGAAAAGCATAGATGCACACATATATATATATATA [CACACA_site8675] | 10.2 ± 0.32
TATATAATTATAAGAACACACATATATATATATATA [CACACA_site2472] | 9.6 ± 0.16
AACACAAGAACAGAACGTACACACACATATATATAT [XGTACX_site7347] | 9.84 ± 0.13
AAAAAATATATATCACGTGGTAATATATATATATAT [XGTACX_negctrl_site252] | 9.16 ± 0.14
ATGATATGCAATTTAGTGCATAACAAAATTGGTATA | 8.79 ± 0.5
TATATATATATATAAACACACATAAATATAAATATA [CACACA_site1121] | 9.01 ± 0.32
AAAAAATATATATTAACACACACACTAATAAAAAAA [CACACA_site8366] | 9.56 ± 0.17
ATATATATGAAACACACACACAAAAAAAAAAAAAAA [CACACA_site3647] | 9.45 ± 0.57
CACAAACAAAAACACACACACACACCGACAAAAATG [CACACA_site5362] | 10.24 ± 0.092
GATAAAATAGGACCATATTCTTTAAAACGATAAAAT [XGTACX_negctrl_site405] | 8.73 ± 0.51
AAAGGTTTATCTGATACACACATAAGTGATCAGGTT [CACACA_site6233] | 8.83 ± 0.33
TTAGGCAAGGCGGGGGGTACGTTTTTATATAATTAT [XGTACX_site8029] | 10.2 ± 0.14
ATTGTTTTGTAATATGAAAAAATTGTGTAATGTGTC [CACACA_negctrl_site1510] | 8.72 ± 0.4
AGGACACATATATGCAAAAAAAAAAAAAAAAAAAAA [TGCATGCA_negctrl_site427] | 8.41 ± 0.59
